PubChem BioAssay AID1531 (NMMLSC, 2009)
Out of some 290,000 compounds screened, about 3,300 (1.1%) were called active. Cut-off read from the data, not from the text of the source: active = binding response below about 67% or above about 130%; inconclusive = no clear call, values can overlap the other calls; inactive = in between. What follows is part of a selection rich in actives, with near analogues and random picks from the rest.

Biological target: Mitogen-activated protein kinase kinase kinase 2 (Homo sapiens) (UniProt Q9Y2U5)
Assay: wildtype MEKK2 PB1-MEK5 interaction, increase or decrease – biochemical, multiplex bead flow cytometry, Alexa488-MEK5, primary screen (AID 1531)
Conditions: Alexa488-MEK5 binding to MEKK2 WT, at 10 µM, actives lie on both sides

Compound	binding response (% of control)
N#Cc1ccc(Cn2cc(C(=O)c3ccco3)c3ccccc32)cc1	98% (inactive)
c1ccc(CCNC2CCCCCC2)cc1	101% (inactive)
c1ccc(CC2CCCCN2)cc1 (stereo not given)	107% (inactive)
Cc1ccc2c(c1)=C/C(=C\c1c(O)[nH]c(=O)[nH]c1=O)C(=O)N=2	99% (inactive)
CCCCCCCCCCCCn1ccc(=N)cc1	173% (active)
COc1ccc(-n2c(O)c(C(C)=Nc3ccc4c(c3)CCC4)c(=O)[nH]c2=O)cc1	99% (inactive)
CNCC(O)c1cc(F)c(OCc2ccccc2)c(OCc2ccccc2)c1F (stereo not given)	141% (active)
CCOP(=S)(OCC)C(O)CCCCCn1c(=O)c(F)cn(C2CCCO2)c1=O (stereo not given)	106% (inactive)
CN(C)S(=O)(=O)c1cc(C(=O)N2CCC(C(=O)O)(c3ccccc3)CC2)ccc1Cl	106% (inactive)
COC(=O)C1=C(c2cc3ccccc3s2)C[C@@H]2CC[C@H]1N2C(=O)NCc1cccc2ccccc12	93% (inactive)
COC(=O)N1C(c2ccccc2)C1c1ccccc1 (stereo not given)	101% (inactive)
O=C(O)COc1ccccc1/C=C1\C(=O)NC(=O)N(CCC2=CCCCC2)C1=O	-4% (active)
COC(=O)C1=C(c2cc3ccccc3o2)C[C@@H]2CC[C@H]1N2C(=O)NC1CCCCC1	101% (inactive)
O=C1NC(=O)N(Cc2ccco2)C(=O)/C1=C\c1cccn1CCOc1ccccc1	110% (inactive)
O=C1NC(=O)N(CCc2ccc(F)cc2)C(=O)/C1=C/C=C/c1ccccc1	97% (inactive)
